CHT inh = inhibits the human high affinity choline transporter | Q9GZV3 | AID 488975 | 0.86% of 310,000 active | CHT-expressing cells, membrane potential dye, choline response; hits give low values | B-score at 10 µM;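 active = B-score over 3 SD under the library average, and starting fluorescence ratio not unusually high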;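 also: choline stimulus applied at its EC90 after an EC20 pre-addition; B-score computed on integrated fluorescence ratio after choline addition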
Target sequence (Q9GZV3 whole entry, looked up): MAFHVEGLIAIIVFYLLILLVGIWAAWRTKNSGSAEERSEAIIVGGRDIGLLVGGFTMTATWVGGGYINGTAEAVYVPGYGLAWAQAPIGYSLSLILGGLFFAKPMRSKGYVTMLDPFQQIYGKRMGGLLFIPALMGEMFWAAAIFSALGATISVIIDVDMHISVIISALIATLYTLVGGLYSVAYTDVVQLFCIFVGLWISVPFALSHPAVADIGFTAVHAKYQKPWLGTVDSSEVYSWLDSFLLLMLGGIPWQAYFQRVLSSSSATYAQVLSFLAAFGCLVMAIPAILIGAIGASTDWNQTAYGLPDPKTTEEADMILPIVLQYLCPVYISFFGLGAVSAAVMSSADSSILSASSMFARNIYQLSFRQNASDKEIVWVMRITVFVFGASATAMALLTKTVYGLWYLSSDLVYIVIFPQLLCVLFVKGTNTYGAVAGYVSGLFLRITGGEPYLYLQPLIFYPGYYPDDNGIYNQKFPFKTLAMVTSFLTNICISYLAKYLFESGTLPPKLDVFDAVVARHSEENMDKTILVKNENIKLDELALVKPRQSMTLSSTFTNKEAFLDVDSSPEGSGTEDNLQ
TMEM16A inh = mouse TMEM16A channel inhibition, primary screen; Q8BHY3; HEK293 TMEM16A/YFP iodide influx fluorescence, ionomycin; normalized B-score (activity score, 25-100; higher = stronger inhibition) at 10 µM; 1.2% of 310,000 active;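 active = ratio plate-corrected score three or more library SD toward inhibition, starting fluorescence score within five deviations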;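 also: score derived from kinetic fluorescence span divided by baseline fluorescence per well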
Kir21 block = blocks the mouse Kir2.1 inward-rectifier potassium channel; P35561; AID 1672; HEK293-Kir2.1, FluxOR thallium flux fluorescence; hits give low values; B-score at 10 µM; 0.85% of 310,000 active;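 active = fluorescence ratio B-score at or below minus 3 SD of library scores, with starting-brightness B-score within 2 SD, cut at about -4.2 in these data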;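 also: channel flux triggered by added potassium and thallium sulfate stimulus; B-score of peak minus minimum fluorescence over baseline after thallium stimulus; more negative B-score means stronger Kir2.1 block with less thallium influx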
CHT allo act = allosterically activates the human high affinity choline transporter | AID 488977 | CHT-expressing cells, membrane potential dye, choline EC20; hits give high values; LV-AA mutant CHT in HEK293 cells | 0.49% of 310,000 active | B-score at 10 µM;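 active = initial fluorescence not abnormally high and integrated response B-score, plate-corrected, over 3 SD above library mean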
ANO1 activ = activates or potentiates the mouse TMEM16A chloride channel; HEK293 TMEM16A/YFP-H148Q/I152L, iodide quench fluorescence; hits give low values; 0.3% of 340,000 active; AID 623877; B-score at 10 µM;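 active = fluorescence-ratio B-score plate-corrected deviation score at least 3 library SD below zero, with starting fluorescence score within 5 deviations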;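 also: channel opened by trigger with iodide after compound preincubation; score built on the fluorescence ratio of max minus min over baseline; more negative score means more quench and so TMEM16A activation or potentiation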
GPR7 antag = human neuropeptides B/W receptor 1 antagonism; 1.1% of 290,000 active; P48145; AID 1861; inhibition, % at 4.4 µM; GPR7-expressing cells, fluorescence antagonist assay; in the data active = inhibition above about 16%, passing the limit was not always enough;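 also: cells stimulated with the agonist NPW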
Large screens that a line does not name were inactive. The list is not random: actives were taken first. Their share in the collection is about 3.7%.

Cc1c(OCC(=O)NC2CC(C)(C)NC(C)(C)C2)ccc2c3c(c(=O)oc12)CCC3	Kir21 block -4.6
Cc1ccc2ncnc(NCCCN3CCOCC3)c2c1	none
CCCCOc1ccc(C(=O)Nc2ccc(CN3CCOCC3)cc2)cc1	none
O=C(COC(=O)CCCOc1ccccc1)NNC(=O)c1ccc([N+](=O)[O-])cc1	none
Cc1ccc(S(=O)(=O)N(CC(=O)NCC2CCCO2)C2CCCCC2)cc1 (stereo not drawn)	none
C#CCOCCOCCOCCNc1nc(N2CCN(C(=O)CCCCCCCCCCNC(=O)[C@H](CCCCN)n3cc(C[C@@H](C)CC)nn3)CC2)nc(N2CCN(C(=O)CCCCCCCCCCNC(=O)[C@H](CCCCN)n3cc(C[C@@H](C)CC)nn3)CC2)n1	TMEM16A inh 25, ANO1 activ -22 (no result: Kir21 block, GPR7 antag)
CCc1ccc(OCCOCC(O)CN2CCN(Cc3ccc(Cl)cc3)CC2)cc1 (stereo not drawn)	TMEM16A inh 100, Kir21 block -9.06
COC(=O)c1cc(S(=O)(=O)C(C)C)c(S(C)=O)s1 (stereo not drawn)	none
COCCNC(=S)N(CCc1c(C)[nH]c2ccc(Cl)cc12)Cc1cccs1	TMEM16A inh 100
O=C1NC(Cc2c[nH]c3ccccc23)C(=O)N1Cc1cccc2ccccc12 (stereo not drawn)	none
O=C(Cn1c(=O)oc2ccccc21)Nc1ccc(S(=O)(=O)N2CCCCC2)cc1	ANO1 activ -6.5
O=C(CN1C(=O)NC2(CCCCCC2)C1=O)Nc1ccc2c(c1)CCC2	GPR7 antag 70
COc1ccccc1C(=O)Nc1nc(-c2ccc(S(=O)(=O)N3CCOCC3)cc2)cs1	TMEM16A inh 100
Oc1cccc(CN2CCCCC2)c1	none
CC(C)Cn1c(CN2CCCCC2C)nc2c1c(=O)n(C)c(=O)n2C (stereo not drawn)	ANO1 activ -8.15
CCOC(=O)c1c(NC(C)=O)sc2c(OCC(O)CNC(C)(C)C)c(Br)ccc12 (stereo not drawn)	Kir21 block -6.06, ANO1 activ -7.1
CCC(CC)c1nnc(NC(=O)C2=NNC(=O)CC2)s1	none
CCn1c(SCC(=O)N2CC(C)OC(C)C2)nc2c([nH]c3ccccc32)c1=O (stereo not drawn)	none
Cc1cccc(N(C)S(=O)(=O)c2cccc3nsnc23)c1	Kir21 block -4.3
CN(CC(=O)Nc1ccc(F)cc1)C(=O)CSc1nnc(Cc2ccccc2)o1	none (no result: CHT inh, TMEM16A inh, Kir21 block, CHT allo act, GPR7 antag)
COCC(C)NCc1cccc2ccccc12 (stereo not drawn)	none
NC(=O)C(=O)N/N=C/c1c2ccccc2cc2ccccc12	none
Cn1c2ccccc2c(=O)c2c(=O)n(-c3ccc(F)cc3)c(C3CCCCC3)nc21	none (no result: CHT inh, TMEM16A inh, Kir21 block, CHT allo act, GPR7 antag)
CCOC(=O)c1sc(NC(=O)c2cccnc2)c(C#N)c1C	none
CCOC(=O)c1nc2cc3n(c(C)c-2c1C)C(C)C(C)=C3C (stereo not drawn)	none
COc1ccc(C2=NOC(C(=O)Nc3cccnc3)C2)cc1 (stereo not drawn)	none
Nc1nc(-c2ccccc2)ns1	none (no result: CHT inh, TMEM16A inh, Kir21 block, CHT allo act, GPR7 antag)
CCCCCn1c(N2CCC(Cc3ccccc3)CC2)nc2c1c(=O)[nH]c(=O)n2C	TMEM16A inh 100
CCN(CC)Cc1cc2ccccc2c2c1COC2	TMEM16A inh 25
CC(OC(=O)CCc1cc(C(C)(C)C)c(O)c(C(C)(C)C)c1)C(=O)NC1CC1 (stereo not drawn)	Kir21 block -4.3 (no result: GPR7 antag)
O=C([O-])c1ccccc1-[n+]1c(-c2ccccc2)cc(-c2ccccc2)cc1-c1ccccc1	Kir21 block -4.6 (no result: GPR7 antag)
O=C(CCN1CCc2ccccc2C(c2ccccc2)C1)c1ccc2c(c1)OCCO2 (stereo not drawn)	CHT inh -8.9
CCCCN(CCCC)S(=O)(=O)c1ccc(SCC(=O)OCC)c([N+](=O)[O-])c1	none
CCN(CC)CCCn1c2c(c(SCC(=O)Nc3nc4ccccc4s3)nc1=O)CCC2	none (no result: GPR7 antag)
CCOC(=O)C(NC(C)=O)(NC(C)C)C(F)(F)F (stereo not drawn)	none
COC(=O)c1ccc(COC(=O)c2ccc(C)c(S(=O)(=O)N3CCCCC3)c2)cc1	none (no result: CHT inh, TMEM16A inh, Kir21 block, CHT allo act, GPR7 antag)
COc1cc(CNCCc2ccccc2)cc(Cl)c1OCc1ccccc1	Kir21 block -13
CCOC(=O)N1CCN(C(=O)CNS(=O)(=O)c2cccs2)CC1	none
CN(C)C(=O)c1ccc(-c2cc(C(F)(F)F)n(C)n2)s1	none
